In PubChem BioAssay AID435019 (Southern Research Specialized Biocontainment Screening …, 2010):
The whole screen tested about 2,300 compounds, of which about 1,200 (52%) were called active. The rule behind the calls is not given here. The set was probably picked from earlier hits. The list shows a part of the results. Measured potencies and affinities stand elsewhere.

assay: mammalian cell cytotoxicity, dose response, cytotoxicity control for M. tuberculosis inhibitor project (AID 435019); conditions: cytotoxicity counter-screen; series mostly up to 40 µM;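 note: lower values mean fewer viable cells so more cytotoxicity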

Structure (SMILES)	outcome
Clc1ccc(CSc2ncn[nH]2)cc1	inactive
Nc1ccc(OCc2ccco2)cc1	inactive
CCCn1nc(C(=O)NNC(=O)c2ccc(C)c(C)c2)c2ccccc2c1=O	inactive
CCOC(=O)c1ccc(NC(=O)CCc2nc(-c3ccc(Cl)cc3)no2)cc1	inactive
CCOC(=O)c1ccc(NC(=O)CSc2ccc(-c3cccnc3)nn2)cc1	inactive
COc1cccc(/C=C/c2nc(C#N)c(NCC(C)C)o2)c1	inactive
O=C(CCc1c[nH]c2ccccc12)N1CCN(S(=O)(=O)c2ccccc2)CC1	inactive
CN(C)CCCN(C(=O)c1ccc([N+](=O)[O-])s1)c1nc2cc3c(cc2s1)OCCO3	inactive
Cc1ccc(-n2nnc3c(=O)oc4ccccc4c32)cc1	inactive
Oc1cccc(-c2nc3ccccc3s2)c1	inactive
Cc1nc2sccn2c(=O)c1CCN1CCC(=C(c2ccccc2)c2ccc(F)cc2)CC1	inactive
Nc1c(C(=O)NC2CCCCC2)nsc1C(=O)OCC(=O)NC1CCCCC1	inactive
O=c1[nH]c(=O)n(C2CCCO2)cc1F (stereo not given)	inactive
NN/C(=C\[N+](=O)[O-])Nc1ccc(Cl)cc1	inactive
CSc1ccc(CNC(=O)C2Cc3cc(S(=O)(=O)N4CCCCC4)ccc3N2C(C)=O)cc1 (stereo not given)	inactive
Cc1ccc(CN2CCN(/N=C/c3ccc(Cl)c([N+](=O)[O-])c3)CC2)cc1	inactive
CC(C)CS(=O)(=O)C1=NN2C(=N)/C(=C\c3ccc(OC(=O)c4ccco4)cc3)C(=O)N=C2S1	inactive
CCCOC(=O)c1ccc(-c2ccc(C=O)o2)cc1	inactive
O/N=C/c1cn(-c2ccc(Cl)cc2)nn1	inactive
COC(=O)CC(=O)N1CCN(c2ccc(Cl)c(Cl)c2)CC1	inactive
CSCCOC(=O)COc1ccc(/C=N/NC(=O)c2c(Cl)cnn2C)cc1	inactive
O=C1CCC(=O)N1CNc1ccc(Oc2ccccc2)cc1	inactive

Structure (SMILES)	outcome
O/N=C/c1ccc2ccccc2c1	inactive
Nc1cc(C(=O)OCC(=O)NNC(=O)c2cccs2)ccc1Cl	inactive
CCCNc1nc(-c2cc(C(=O)Nc3ccccc3)on2)cc(C(C)C)n1	inactive
CO/N=C(\Cn1ncc(N2CCCC2)c(Cl)c1=O)c1ccc(Cl)cc1	inactive
O=C(COc1cc(O)c2c(=O)c3ccccc3oc2c1)OCc1ccccc1	inactive
C=CCC1(CC=C)CCCN1C(=O)c1cc(COc2ccc(-n3cncn3)cc2)on1	inactive
O=[N+]([O-])c1ccc(-c2csc(NN=C3CCCC3)n2)cc1	inactive
Cn1nc(C(F)(F)F)c2cc(NC(=O)OCC(C)(C)C)sc21	inactive
CCCCCCN=C1CC(C)(C)CC(=O)/C1=C(/O)CCC	inactive
Cc1occc1-c1nnc(SCC(=O)NCCc2ccccc2)o1	inactive
S=C(NCCc1ccccc1)NN=C1CCCCCC1	inactive
O=S(Cc1ccc(Br)cc1)Cc1nnc(SCc2ccc(Cl)cc2)n1-c1ccccc1 (stereo not given)	inactive
O=C(COC(=O)c1cccs1)c1ccccc1	inactive
COC(OC)c1ccnc(-c2ccc(OC(=O)c3cccs3)cc2)n1	inactive
CCOC(=O)c1ccc(OC(=O)CCCCCN=C(N)N)cc1	inactive
CC1(C)CC(=O)c2c(O)cc(OCc3ccc(Br)cc3)cc2O1	inactive
CCOc1ccc(NC(=O)CCc2nnc3ccc(N4CCC(C)CC4)nn23)cc1	inactive
Cc1ccc(C(C)C)c(OCC(=O)OCc2c(C)noc2C)c1	inactive
Cc1ccccc1Nc1nc(N)nc(COC(=O)c2ccc([N+](=O)[O-])o2)n1	inactive
Cc1ccc(Nc2nc(N)nc(CN3CCc4ccccc4C3)n2)cc1	inactive
CCOC(=O)CN(C#N)c1nc(N(C)C)nc(N(C)C)n1	inactive
CN(C)N=Nc1nc[nH]c1C(N)=O	inactive

Structure (SMILES)	outcome
CCNc1nc(NCC)n2c(SC(C(=O)Nc3cc(C)ccc3C)c3ccccc3)nnc2n1 (stereo not given)	inactive
Cn1cc(/C=C2\C(=O)NC(=O)N(c3ccccc3)C2=O)c2ccccc21	inactive
CC(C)Cn1c(N2CCN(C(=O)/C=C/c3ccccc3)CC2)nc2ccccc21	inactive
CC(C)(Oc1ccc(Cl)cc1)C(=O)OCC(=O)N1CCN(c2ccccc2)CC1	inactive
CCN(CC)C(=O)Oc1ccc2c(=O)c(-c3ccc(OC)cc3)coc2c1	inactive
CN(C)C(=O)C1C2NC(=S)N(c3ccc(Cl)cc3)C1(C)Oc1ccc(Cl)cc12 (stereo not given)	inactive
COc1cc(NC(=O)C/C(C)=N/NC(=O)c2ccccn2)c(OC)cc1Cl	inactive
O=c1oc2cc(O)ccc2c2ccccc12	inactive
Cc1ccc(-c2ccc(/C=N/c3ncn[nH]3)o2)cc1Cl	inactive
C=C(C)C1CC=C(C)/C(=N/NC(=O)CNc2ccc(OCC)cc2)C1 (stereo not given)	inactive
O=C(c1ccc(C#Cc2ccccc2)o1)N1CCN(c2ccccn2)CC1	inactive
CCCOC(=O)CSc1nc(N2CCOCC2)c2c(c1C#N)CC(C)(C)OC2	inactive
O=C(Oc1ccc(-c2cn3c(n2)SCC3)cc1)c1ccccc1	inactive
CC(=Nc1ccc(C)c(C)c1)C1=C(O)CSC1=O	inactive
Oc1ccccc1C=NC1=NN(c2cccc(C(F)(F)F)c2)CC1	inactive
O=C(O)c1ccccc1C(=O)NNc1ccc(Cl)cc1Cl	inactive
Cc1nn(C(C)(C)C)c(NC(=O)c2ccc(Cl)cc2Cl)c1Br	inactive
O=C(C[n+]1cc(-c2ccc(Cl)cc2)n2c1CCC2)Nc1nc(-c2ccccc2)cs1	inactive
COc1ccc(N=c2ssnc2Cl)cc1	inactive
O=C(CSc1cccc[n+]1[O-])c1cccs1	inactive
O=C(OCC(=O)N1CCCc2ccccc21)c1ccc(S(=O)(=O)C(F)F)cc1	inactive
CCN(CC)CCN(C(=O)c1ccc(S(=O)(=O)N2CCCC2)cc1)c1nc2cc(C)cc(C)c2s1	inactive

Structure (SMILES)	outcome
COc1cc(C(=O)N/N=C/c2cc([N+](=O)[O-])cs2)cc(OC)c1OC	inactive
Cc1ccc(CN2CCN(Cc3ccc(-n4cccn4)cc3C)CC2CCO)cc1 (stereo not given)	inactive
COc1ccc(N=C/C=C2/C=C(c3ccccc3)OC(C)(C)O2)cc1	inactive
N#CC(C#N)=C(N)CSc1cccc[n+]1[O-]	inactive
CCOc1ccc(-c2nn3c(-c4ccccc4)nnc3s2)cc1	inactive
CCOc1ccc(N=C(NC#N)SCC(=O)NC2CC2)cc1	inactive
COc1ccc(Cc2nnc(SCC(=O)N(c3ccccc3)C(C)C)n(N)c2=O)cc1	inactive
CC(C)Oc1ccc(NC(=O)Oc2ccccc2)cc1	inactive
CC(c1nc2ccccc2c(=O)[nH]1)N(C)CCOc1ccc(Cl)cc1 (stereo not given)	inactive
CCOC(=O)C1CCN(C(=O)c2ccc3c(c2)NC(=O)/C(=C/c2ccccc2)S3)CC1	inactive
CN(C)c1ccc(CNc2nc(-c3ccccc3)nn2S(C)(=O)=O)cc1	inactive
Nc1ccc(N=Nc2ccccc2)c(N)n1	inactive
C#CCOC(=O)/C(=C/c1ccc(F)cc1)NC(C)=O	inactive
Cc1ccc(C(=O)C[n+]2cc(-c3ccc(C)cc3)n3c2CCCCC3)cc1	inactive
COc1ccc(-n2c(-c3ccc(Cl)cc3)c[n+]3c2CCc2ccccc2-3)cc1	inactive
O=C(CN1CCN(Cc2ccc(Cl)cc2)CC1)N/N=C/C=C/c1ccccc1[N+](=O)[O-]	inactive
O=S(=O)(Nc1ccc2[nH]ncc2c1)c1ccccc1Cl	inactive
CC(C)(C)C1CCc2nc(NC(=O)Cc3cn4ccsc4n3)sc2C1 (stereo not given)	inactive
COC(=O)[C@H](CCSC)NC(=O)N1CCN(c2cccc(C(F)(F)F)c2)CC1	inactive
Cc1cc2c(cc1C)/C(=N/NC(=O)c1ccccn1)CCC2	inactive
O=C(NNC1CC(=O)N(c2ccc(Br)cc2)C1=O)c1ccccn1 (stereo not given)	inactive
Cc1nn(-c2ccccc2)c(Cl)c1C(=O)Nc1nnc(C2CCCCC2)s1	inactive

Structure (SMILES)	outcome
Cc1nn(-c2ccccc2)c(Cl)c1/C=C/C(=O)c1ccccc1	inactive
Cc1cccc(C)c1OCCCCc1c(C)n[nH]c1C	inactive
COC(=O)CCc1sc(Nc2ccc(Br)cc2)nc1-c1ccc(OC)cc1	inactive
COc1cccc(NC(=O)CNC(=O)Cn2cnc3sc4c(c3c2=O)CCCC4)c1	inactive
COC(=O)c1cc(-c2cccc(OC)c2)on1	inactive
CCNC(=S)NN=C1c2ccccc2-c2ccccc21	inactive
Cn1/c(=N/NC(=O)c2cccc(OC(F)F)c2)sc2ccccc21	inactive
CC(OC(=O)COc1ccc(Nc2ccccc2)cc1)C(=O)N(C)c1ccccc1 (stereo not given)	inactive
C[n+]1c(-c2ccccc2)cc(CCCCc2cc(-c3ccccc3)[n+](C)c(-c3ccccc3)c2)cc1-c1ccccc1	inactive
CC1CC(C)CN(C(=O)C2CCC(CNc3c(N4CCCCC4)c(=O)c3=O)CC2)C1 (stereo not given)	inactive
CCC(C)c1ccc2oc(-c3ccc(NC(=O)c4ncn[nH]4)cc3)nc2c1 (stereo not given)	inactive
CC(/C=C/C=C/c1ccccc1)=N\NC(=O)c1cccnc1	inactive
CCOC(=O)COc1cc([N+](=O)[O-])cc2cccnc12	inactive
CCC1CSC(Nc2ccc(C(=O)/C=C/c3cccc(C)c3)cc2)=N1 (stereo not given)	inactive
O=C(c1ccccc1)c1c[nH]c(C(=O)NNc2ccccc2)c1	inactive
COc1ccc(Cc2nc3ccc(C(=O)NCCCSC)cc3o2)cc1OC	inactive
Cc1ncc(C23CC4CC(CC(C4)C2)C3)[nH]1	inactive
COc1cc(/C=C2\C(=O)NN(c3ccc(C)cc3)C2=O)cc([N+](=O)[O-])c1O	inactive
CC(C)(C)NC(=O)COC(=O)c1cc(Br)ccc1Cl	inactive
Cc1nonc1OCCNCCNc1ccc([N+](=O)[O-])c2cccnc12	inactive
O=C1C(Br)=Cc2cccc3cccc1c23	inactive
C=C[C@]1(C)C[C@@H](OC(=O)CSCCN(CC)CC)[C@]2(C)C(C)CC[C@]3(CCC(=O)[C@H]32)[C@@H](C)[C@@H]1O (stereo not given in full)	inactive
